The text below walks through data of PubChem BioAssay (NCATS).

Inconclusive results are not listed. Unmarked numbers belong to inactive results. Activity calls are given as the source filed them. The call rests on the fitted dose curve.
On the % scale 0 is the no-effect control and ±100 the full control effect.

Sequence of Vitamin D3 receptor (Homo sapiens) (P11473 whole entry, looked up): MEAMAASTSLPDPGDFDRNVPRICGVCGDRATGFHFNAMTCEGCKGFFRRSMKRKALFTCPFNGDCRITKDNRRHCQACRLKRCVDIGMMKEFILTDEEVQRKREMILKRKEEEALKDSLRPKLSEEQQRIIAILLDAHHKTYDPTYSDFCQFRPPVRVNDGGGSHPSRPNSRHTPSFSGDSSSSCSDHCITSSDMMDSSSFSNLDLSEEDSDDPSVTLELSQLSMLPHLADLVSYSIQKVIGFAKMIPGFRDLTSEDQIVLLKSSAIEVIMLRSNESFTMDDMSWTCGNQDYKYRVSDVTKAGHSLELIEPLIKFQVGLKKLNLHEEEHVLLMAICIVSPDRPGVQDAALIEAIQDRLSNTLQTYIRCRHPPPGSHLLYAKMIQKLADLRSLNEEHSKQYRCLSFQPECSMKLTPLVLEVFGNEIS

The assay concerns the target Vitamin D3 receptor (Homo sapiens) (UniProt P11473). The experiment in a line: qHTS assay for small molecule antagonists of vitamin D receptor signaling (AID 588541).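 Further: receptor activated by calcitriol during compound treatment.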 The settings on record: HEK293T VDR-UAS-bla, beta-lactamase ratio, antagonist mode; series mostly up to 76.7 µM; activity change, negative = inhibition: at the top concentration. The source says: NIH Chemical Genomics Center [NCGC]
U.S. Environmental Protection Agency [EPA]
National Institutes of Environmental Health Sciences [NIEHS]
National Toxicology Program [NTP]
The Vitamin D receptor (VDR) is a member of nuclear hormone receptor superfamily and it plays a critical role in calcium homeostasis and bone metabolism. It plays a role in inducing cell differentiation, inhibiting cell growth and in thrombogenicity. So, VDR that mediates these effects represents a pharmacological target in prevention and treatment of hyperproliferative malignancies, such as cancer and psoriasis, cardiovascular, immunological, inflammatory and renal diseases etc.
NCGC Assay Protocol Summary
Using a beta-lactamase reporter-gene under control of Vitamin D receptor (VDR) response element, a cell-based assay [GeneBLAzer (VDR -UAS-bla assay developed by Invitrogen] was used to measure VDR ligands signaling. GeneBLAzer VDR -UAS-bla HEK293T cells were used with assay medium containing 2% charcoal-stripped FBS. The assay was performed in clear bottom black Greiner 1536-well plates. Library compounds were measured for their ability to inhibit the reporter gene activity. Compounds were screened in a titration series in 1536-well format. The fluorescence intensity (405 nm excitation, 460/530 nm emission) was measured using an EnVision plate reader. Data was normalized relative to 1-alpha,25-Dihydroxy vitaminD3 control (50 nM, 100%) and DMSO only wells (basal, 0%). Concentration-response titration points for each compound were fitted to the Hill equation yielding concentrations of half-maximal inhibition (IC50) and maximal response (efficacy) values.
qHTS protocol for VDR beta-lactamase assay in antagonist mode
[Step] [Parameter] [Value] [Description]
1. Reagent; 5 uL; 2000 cells/well
2. Incubation; 37 C for 5 hrs
4. Controls (DMSO); 23 nL,
5. Agonist (Stimulator); 1uL; 1-alpha,25-Dihydroxy vitaminD3 at 50 nM and 3 nM final concentrations
6. Incubation; 37 C for 16 hrs
7. Detection reagent; 1 uL of CCF4-dye
8. Incubation; RT for 2 hrs
9. Detection; Fluorescence; Envision plate reader
For orientation: Quantitative high-throughput screening tests each substance at several concentrations.
For `c1ccc2occc2c1`, the result was inactive.

`Brc1ccccc1-c1ccccc1`: the “activity change, negative = inhibition” value is 3.11%.

Regarding `COC(=O)c1c(Cl)c(Cl)c(C(=O)OC)c(Cl)c1Cl`, the “activity change, negative = inhibition” value was 6.39%.

For the molecule `C1=CC2C3C=CC(C3)C2C1` (centres undefined), the “activity change, negative = inhibition” value was 4.12%.

Regarding `O=C(NO)c1ccccc1`, the “activity change, negative = inhibition” value was -0.851%.

For `CCCC(=O)c1cc(O)c(O)cc1O`, the “activity change, negative = inhibition” value was -2.11%.

With `CC(=O)OC/C=C(C)/C=C/C=C(C)/C=C/C1=C(C)CCCC1(C)C`, the “activity change, negative = inhibition” value is 1.56%.

For `O=C(Oc1ccccc1)c1cccc(C(=O)Oc2ccccc2)c1`, the “activity change, negative = inhibition” value was 10.1%.

In the case of `Cc1ccc(O)cc1`, the “activity change, negative = inhibition” value was -4.66%.

In the case of `CC(C)(C)c1ccc(O)c(O)c1`, the result was inactive.

Take `OCCOCCN1CCN(C(c2ccccc2)c2ccc(Cl)cc2)CC1` (centres undefined): the “activity change, negative = inhibition” value is 7.88%.

As to `O=C(c1ccccc1)c1ccccc1`, the result was inactive.

Regarding `CC(C)C(C)(C)C(C)(C)C(C)(C)S`, the result was inactive.

As for `CCCCC(CC)COC(=O)c1ccccc1C(=O)O` (centres undefined), the result was inactive.

Regarding `Cc1ncc(CO)c(CO)c1O`, the “activity change, negative = inhibition” value is 0.875%.

With `CN1C(=O)c2ccccc2C1=O`, the “activity change, negative = inhibition” value is 7.34%.

Take `COc1cc(C=O)ccc1O`: the “activity change, negative = inhibition” value is 1.61%.

For `OCc1c[nH]c2ccccc12`, the “activity change, negative = inhibition” value is 1.34%.

Take `CCCCCCCCCCCC[N+](C)(C)Cc1ccccc1`: the “activity change, negative = inhibition” value was 4.54%.
